Experimental data: PubChem BioAssay AID588342 (National Center for Advancing Translational Sciences (NCATS), 2011)
Hit rate of the full screen: of about 360,000 compounds, about 25,000 (6.9%) were called active. A call without a number means that no potency is given here. Not shown: some 9% with an inconclusive outcome. The sample holds actives, similar compounds and a random draw of the others, so the mix is not that of the screen. The call rests on the fitted dose curve; in most records, active means well fitted inhibition curve with a large enough effect; inconclusive means small, poorly fitted or top-dose-only effect; inactive means flat fitted curve, though single readings scatter.

target: Luciferin 4-monooxygenase (Photinus pyralis) (UniProt P08659); test: qHTS profiling assay for firefly luciferase inhibitor/activator using purifed enzyme and Km concentrations of substrates (counterscreen for miR-21 project); settings: purified FLuc, luminescence inhibition; series mostly up to 57.5 µM; further: nearly all actives have a fitted effect of over 55% in size
Sequence (P08659 whole entry, looked up): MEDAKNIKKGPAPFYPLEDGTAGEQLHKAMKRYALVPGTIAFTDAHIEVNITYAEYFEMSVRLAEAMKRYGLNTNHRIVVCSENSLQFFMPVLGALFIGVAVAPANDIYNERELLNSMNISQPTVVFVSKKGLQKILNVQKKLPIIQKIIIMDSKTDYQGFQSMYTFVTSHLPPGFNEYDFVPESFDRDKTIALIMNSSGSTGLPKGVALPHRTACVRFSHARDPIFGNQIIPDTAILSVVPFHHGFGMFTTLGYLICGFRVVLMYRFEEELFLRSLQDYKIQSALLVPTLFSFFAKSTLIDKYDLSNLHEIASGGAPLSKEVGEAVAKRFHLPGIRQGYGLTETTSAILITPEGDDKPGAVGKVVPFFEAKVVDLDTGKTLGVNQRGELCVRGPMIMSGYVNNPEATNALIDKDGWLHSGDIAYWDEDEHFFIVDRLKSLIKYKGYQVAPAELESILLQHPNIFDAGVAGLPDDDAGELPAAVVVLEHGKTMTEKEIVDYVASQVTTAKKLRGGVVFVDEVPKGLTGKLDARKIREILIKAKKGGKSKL
In short: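 Purified P. pyralis luciferase, 10 nM final, with Km-level 10 uM D-luciferin and 10 uM ATP in 50 mM Tris acetate pH 7.5, 10 mM Mg acetate, 0.01% Tween-20, 0.05% BSA; 6-point qHTS titration about 60 µM downward; luminescence read.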
Potency means the concentration at half of the fitted maximal effect.

Structure (SMILES)	Potency
CCOc1ccc(OCc2cccc(C(=O)N(CC)CC)c2)cc1	1.2 µM (active)
Cc1nnc(SCc2cc(=O)c3cc(F)ccc3[nH]2)n1C	inactive
CC(=O)Nc1nc(N(C)C)nc(N(C)C)n1	26.9 µM (active)
CCOC(=O)c1cc(-c2ccccc2)n(-c2cccc(C(=O)Nc3cc(OC)cc(OC)c3)c2)c1C	inactive
Cc1csc(=O)n1CCC(=O)OCC(=O)NNC(=O)c1ccc(Br)cc1	inactive
CC(C)(C)OC(=O)N1CCC(c2c(C(=O)N3CCc4ccccc4C3)cnn2-c2ccc(F)cc2)CC1	inactive
O=C(Nc1ccc2c(c1)OCO2)c1ccc(N2C(=O)c3ccccc3C2=O)cc1	inactive
Cc1cc(NC(=O)COc2ccccc2C#N)no1	12 µM (active)
COc1ccc(Cn2ccn(Cc3cccc(OC)c3)c(=O)c2=O)cc1	inactive
CCOC(=O)C1=C(c2ccccc2)Nc2ncnn2C1c1ccc(Cl)cc1 (stereo unspecified)	inactive
N#C/C(=C(/O)Cc1cccc2ccccc12)c1nc2ccccc2s1	inactive
O=C(c1c(Cl)nc2sccn12)N1CCCc2ccccc21	inactive
O=c1c2ccccc2nc2n1C(CSc1ccc(Cl)cc1)CN2 (stereo unspecified)	inactive
O=C(COC(=O)C1CC2CCCC(C1)C2=O)NC(=O)c1ccccc1 (stereo unspecified)	inactive
C/C(=N/NC(=O)c1ccncc1)c1ccc2c(c1)OCO2	inactive
CCOC(=O)c1c(C)[nH]c(C)c1S(=O)(=O)N(C)CC(=O)N1CCN(c2ccccc2)CC1	inactive
CCOC(=O)c1sc(NC(=O)C(CC)Sc2nccn2C)nc1C (stereo unspecified)	inactive
COc1ccc(/C=N/OCc2ccccc2C#N)c(OC)c1	21.3 µM (active)
CCN(CC(=O)Nc1ccccc1C(=O)NC1CC1)Cc1cccs1	inactive
CCOC(=O)Cn1c(=O)n(Cc2ccc(OC)cc2)c(=O)c2cccnc21	inactive
CCOC(=O)c1c(CNCc2ccccc2F)c2sc(C)cc2n1C	inactive
CCCC(=O)Nc1ccc2oc(-c3ccc(O)c(Br)c3)nc2c1	2.39 µM (active)

Structure (SMILES)	Potency
O=C(Nc1ccc2oc(-c3ccc4ccccc4c3)nc2c1)c1cccs1	5.36 µM (active)
O=[N+]([O-])c1cc(S(=O)(=O)NCCc2ccccn2)ccc1Cl	inactive
O=C(CSc1nc2c(c(=O)[nH]1)CN(Cc1ccc(F)cc1)CC2)Nc1ccccc1Cl	inactive
CCOc1ncccc1C(=O)Nc1ccc(S(=O)(=O)Nc2nc(C)cc(C)n2)cc1	inactive
Cc1ccsc1C(=O)OCC(=O)c1cc(C)n(CC2CCCO2)c1C (stereo unspecified)	0.151 µM (active)
O=C(Cn1cnc2c(cnn2-c2ccc(F)cc2)c1=O)NCCc1ccccc1	inactive
CCc1nnc(NC(=O)c2nc3nccc(C)n3n2)s1	inactive
OC(c1ccccc1)C(CN1CCOCC1)c1ccccc1 (stereo unspecified)	inactive
COc1ccc(-c2nc3scc(CCNS(=O)(=O)c4cc(F)ccc4OC)n3n2)cc1OC	inactive
COC(=O)Cc1ccc(OC(=O)C2CCN(S(=O)(=O)c3ccc(OC)c(OC)c3)CC2)cc1	inactive
COc1ccc(-c2nn3c(=O)cc(CN4CCN(C(=O)c5ccc(OC)c(OC)c5)CC4)nc3s2)cc1	inactive
Cc1nc2ccccc2c(=O)n1-c1ccc(NS(=O)(=O)c2ccc(F)cc2F)cc1	inactive
COc1ccc(N2C(=O)NC(NS(=O)(=O)c3ccc(Cl)cc3)(C(F)(F)F)C2=O)cc1 (stereo unspecified)	inactive
Cc1ccc(C(=O)COc2cccc(NC(=O)c3ccco3)c2)cc1	23.9 µM (active)
COc1ccc(C(=O)NCc2ccc(C)cc2)cc1S(=O)(=O)N1CCCC1	inactive
COc1ccc(C)cc1Nc1nc(-c2c(C)[nH]c3ccccc23)cs1	13.5 µM (active)
CC(=NCC1CCCO1)c1c(O)[nH]c(=O)[nH]c1=O (stereo unspecified)	inactive
CC1=NNC(=O)C1CCC(=O)N/N=C\c1ccc(Cl)c(Cl)c1 (stereo unspecified)	inactive
CCOc1ccc(NC(=O)C2CCN(S(=O)(=O)c3cc(-c4noc(C)n4)ccc3C)CC2)cc1	inactive
COc1ccc2c(c1)CCc1cn3ncc(C#N)c3nc1-2	inactive
Cc1ccc(-c2noc(-c3ccccc3C(=O)NCC3CCCO3)n2)cc1 (stereo unspecified)	4.78 µM (active)
CC(=O)Nc1ccc(/C=N/NC(=O)c2cccs2)cc1	12 µM (active)

Structure (SMILES)	Potency
CC(C)COc1ccc(C(=O)OCC(=O)NCCC2=CCCCC2)cc1	inactive
COc1cn(CC(=O)Nc2cccc(C)c2C)c(CN2CCCCC2)cc1=O	inactive
C=CCN1C(=O)C(Cc2cccc(Cl)c2)S/C1=N/N=C/c1ccco1 (stereo unspecified)	inactive
CN(CC(=O)NC(=O)Nc1ccccc1F)Cc1ccccc1	inactive
O=C(CSc1nnc(-c2ccccc2O)o1)NC1CCCCC1	inactive
O=C(CCc1ccccc1Cl)Nc1ccc(S(=O)(=O)Nc2nccs2)cc1	inactive
CC(=O)c1c(C)oc2ccc(NS(=O)(=O)c3ccc(C(=O)O)cc3)cc12	inactive
CCOc1ccc(CC(=O)Nc2ccc(S(=O)(=O)Nc3cc(C)on3)cc2)cc1OCC	inactive
CCOc1cccc(NC(=O)c2ccc(F)c(S(=O)(=O)N(CC)c3cccc(C)c3)c2)c1	inactive
CN(CCOc1ccccc1)C(=O)c1cc(COc2c(F)cccc2F)on1	inactive
CCN(C(=O)CSc1nnc2ccccn12)C1CCS(=O)(=O)C1 (stereo unspecified)	inactive
CC(=O)NS(=O)(=O)c1ccc(NC(=O)/C=C/c2ccccc2Cl)cc1	12 µM (active)
FC(F)(F)c1cc(Nc2nc3ccccc3c3nncn23)ccc1Cl	inactive
Cc1ccc(C)c(N2CCN(S(=O)(=O)c3ccc4c(c3)C(C(C)C)C(=O)N4)CC2)c1 (stereo unspecified)	inactive
Cc1ccc(CN(C(=O)COc2ccc(Cl)cc2C)C2CCS(=O)(=O)C2)o1 (stereo unspecified)	inactive
CC(=O)N1CCCc2cc(S(=O)(=O)Nc3ccc(Cl)cc3F)ccc21	inactive
Cc1ccc(NC(=O)CSCC(=O)Nc2sccc2C#N)cc1	inactive
COc1ccc(NC(=O)c2cccc3c2C(=O)N(CC2CCCO2)C3)cc1OC (stereo unspecified)	26.9 µM (active)
CN1CCc2ccccc2C1Cc1ccccc1NC(=O)c1sc2ccccc2c1Cl (stereo unspecified)	inactive
CN(C(=O)CSc1nnc(-c2ccc(C(C)(C)C)cc2)n1C)C1CCS(=O)(=O)C1 (stereo unspecified)	15.1 µM (active)
COc1ccc(C/C(C)=N/NC(=O)c2ccncc2)cc1	inactive
O=C(CCn1ccc2cc(S(=O)(=O)N3CCCC3)ccc21)NCc1cccc(Cl)c1	inactive

Structure (SMILES)	Potency
O=C(N/N=C\c1cc2c(cc1Cl)OCO2)c1ccc(Br)s1	inactive
COc1cc(C(=O)N(Cc2ccc(C(C)C)cc2)C2CCS(=O)(=O)C2)cc(OC)c1OC (stereo unspecified)	inactive
COc1cc(/C=N/Nc2nc3ccccc3s2)ccc1O	2.39 µM (active)
CCc1ccc(CNC(=O)C2CCCN(c3nc4ccccc4o3)C2)cc1 (stereo unspecified)	inactive
COc1ccc(C(=O)Nc2nncs2)c(OC)c1	8.49 µM (active)
COc1ccccc1NC(=O)c1oc2ccccc2c1NC(=O)C(C)C	inactive
COc1ccc(C2CC(=O)Nc3c2c(=O)nc2c(C)cccn32)cc1OC (stereo unspecified)	inactive
Cc1ccc(S(=O)(=O)N2CCN(C(=O)COC(=O)c3c(C)noc3C)CC2)c(C)c1	inactive
COC(=O)N/N=C/c1ccc(/C=N/NC(=O)OC)cc1	inactive
CC(=O)c1sc(N/N=C\c2ccc(C)cc2)nc1C	2.39 µM (active)
c1ccc(Nc2nc(-c3ccncc3)cs2)nc1	4.78 µM (active)
CCOC(=O)CC1(NC(=O)c2cc(COc3cncc(Cl)c3)on2)CCCCC1	inactive
Cc1cccc(Nc2nc(C)nc(N)c2S(=O)(=O)c2ccccc2)c1	inactive
COCCn1c(C)cc(C2=NNC(=Nc3ccc(F)cc3)SC2)c1C	3.38 µM (active)
Cc1nn(Cc2ccccc2)c(C)c1CNC(=O)c1ccc(F)c(S(=O)(=O)N2CCOCC2)c1	inactive
CC(=O)c1ccccc1NC(=O)C1CC(=O)N(c2ccc3c(c2)OCCO3)C1 (stereo unspecified)	inactive
COc1cccc(/C=C/C(=O)Nc2ccc3c(c2)OCCO3)c1	0.757 µM (active)
COC(=O)c1ccc(NC(=O)c2cccc3c2C(=O)N(C2CCCCC2)C3)cc1	inactive
Cc1ccc(C2=N/C(=C\c3ccc(OS(=O)(=O)c4ccc(C)cc4)cc3)C(=O)O2)cc1	inactive
O=C(Nc1cccnc1)c1cc(Cl)ccc1Cl	inactive
Cc1ccc(CSc2nc3[nH]ncc3c(=O)[nH]2)cc1	13.5 µM (active)
COc1ccc(-n2nc3c(c2NC(=O)c2ccc(N4C(=O)CCC4=O)cc2)CSC3)cc1	inactive

Structure (SMILES)	Potency
CCCCOc1ccc(-c2nnc(-c3ccco3)o2)cc1	2.39 µM (active)
COc1ccc(CCNC2=C(Cl)C(=O)N(Cc3ccccc3)C2=O)cc1OC	inactive
C[N+]1(CCNC(=O)/C=N/O)CCCCC1	inactive
COc1ccc(NC(=S)N2CCCC(CO)C2)c(OC)c1 (stereo unspecified)	inactive
CCCNC(=O)C1CCC(Cn2c(=O)c3sccc3n(Cc3ccccc3F)c2=O)CC1 (stereo unspecified)	inactive
Cc1ccc(Cn2c(CCCNC(=O)C3CCCCC3)nc3ccccc32)cc1	inactive
COc1ccc(-c2nn(CC(=O)Nc3ccccc3F)c3c2cnc2ccc(F)cc23)cc1	inactive
COc1ccc(C2CC(c3ccc(C)cc3)Nc3ncnn32)cc1 (stereo unspecified)	inactive
CC(=O)Nc1cccc2c1[n+]([O-])c(C)c(C)[n+]2[O-]	inactive
CCN(CC)C(=O)CSc1nc2cc3c(cc2c(=O)n1CCCC(=O)NCc1ccc2c(c1)OCO2)OCO3	inactive
O=C(NCC1CCCO1)/C(=C\c1ccco1)NC(=O)c1ccccc1 (stereo unspecified)	inactive
Cn1c2ccccc2c(=O)c2c(=O)n(Cc3ccco3)c(COc3ccccc3)nc21	inactive
CC(=O)c1ccc(N2CCN(CC(=O)Nc3ccccc3N3CCOCC3)CC2)cc1	inactive
Cn1c(=O)c2c(n(Cc3ccccc3)c1=O)NC(=O)C2CC(=O)N1CCc2ccccc2C1 (stereo unspecified)	inactive
CCc1ccccc1NC(=O)Cc1cn(C)c2ccccc12	inactive
Cc1ccc(N(C(=O)Cc2cccs2)C(C(=O)NCC2CCCO2)c2ccncc2)cc1 (stereo unspecified)	16.9 µM (active)
CC(=O)Nc1cccc(-c2cnc3ccccc3n2)c1	12 µM (active)
CCN(CC)c1ccc(NC(=O)Cn2nc3c(cc2=O)CCCC3)c(C)c1	inactive
